About 1,100 (1.7%) of roughly 63,000 compounds were called active.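 How the source made its calls: active means compounds whose percent cytotoxicity in the single-dose primary screen, scaled between solvent and toxic-drug controls, exceeds 50; inactive means the rest.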 Many of the other results were omitted from the sample, so actives are more common in it than they were. Measured potencies and affinities stand elsewhere.
Test: viability loss of HPDE-C7K cells – cell-based, fluorescence, HTS, primary screen (AID 431);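 further: 0% = DMSO solvent wells and 100% = doxorubicin-treated wells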
Conditions: HPDE-C7K KRASV12 cells, Alamar Blue viability, 48 h; at 10 µM; hits give high values

| Structure (SMILES) | cytotoxicity |
| --- | --- |
| O=C(Nc1nccs1)c1ccc(COc2ccc(F)cc2)o1 | 5% (inactive) |
| CCc1nc(NCC2CCCO2)c2oc3ccccc3c2n1 (stereo not drawn) | -29.3% (inactive) |
| COCCn1c(SCC(=O)Nc2ccccc2)nc2c1c(=O)[nH]c(=O)n2C | -3.2% (inactive) |
| COc1ccccc1NC(=O)N1CCN(c2ccccc2F)CC1 | 8% (inactive) |
| O=C(NCCc1c[nH]c2ccccc12)c1ccc(S(=O)(=O)NCc2ccco2)cc1 | 51.2% (active) |
| C/C(CC1(O)/C(=N/O)CCc2nonc21)=N\O (stereo not drawn) | -0.9% (inactive) |
| CN(C)S(=O)(=O)c1ccc2c(c1)c(=O)c(C(=O)N1CCN(c3ccccn3)CC1)cn2C | 5% (inactive) |
| CCC(c1nc2ccccc2c(=O)n1CCCn1ccnc1)N1C(=O)c2ccccc2C1=O (stereo not drawn) | -3.6% (inactive) |
| Cc1ccc(CNc2ncc(-c3ccc4c(c3)OCO4)n2C)cc1 | -5.9% (inactive) |
| COc1ccc(-c2cn3cccnc3n2)cc1NC(=O)c1ccc(Br)o1 | 8.3% (inactive) |
| Cc1ccc2c(c1)NC(=O)C(CC(=O)NCCN(C)C)O2 (stereo not drawn) | -2.3% (inactive) |
| CC(C)OCCCNC(=O)CN1C(=O)CC(C)(C)S(=O)(=O)c2ccccc21 | 3.7% (inactive) |
| CCn1c(=O)c(C(=O)NCCCO)c(O)c2ccccc21 | 70.7% (active) |
| CON(C)c1nc(Oc2ccc(=O)[nH]n2)nc(N(C)C)n1 | -15.6% (inactive) |
| Cc1n[nH]c(C)c1S(=O)(=O)Nc1ccc2c(c1)OCCO2 | 4.3% (inactive) |
| C=CCn1c(SCc2ccccc2C#N)nnc1-c1cc(Br)ccc1O | 13.1% (inactive) |
| CCc1nnc(NC(=O)CSc2nc3c(cc2C#N)CCC3)s1 | 33.4% (inactive) |
| CCOC(=O)C1=C(N)Oc2cc(C)oc(=O)c2C1c1cccnc1 (stereo not drawn) | 4.4% (inactive) |
| CCOC(=O)C1=C(C)NC(SCC(=O)Nc2nc(C)cs2)=C(C#N)C1c1cccs1 (stereo not drawn) | 92.7% (active) |
| CCc1nnc(NC(=O)CSc2nnc(Cc3cccn3C)n2C)s1 | 4% (inactive) |
| COC(=O)c1ccc(OCC(=O)c2ccc(O)cc2O)cc1 | 0.1% (inactive) |
| CCOc1ccccc1OCC(=O)O | 6.8% (inactive) |
| COc1ccccc1NC(=O)CC1Nc2ccccc2NC1=O (stereo not drawn) | -4.5% (inactive) |
| O=C(O)c1ccc(Cl)c(S(=O)(=O)NCc2ccco2)c1 | -11.1% (inactive) |

| Structure (SMILES) | cytotoxicity |
| --- | --- |
| CC(=O)Nc1nonc1NC(C)=O | -9.1% (inactive) |
| C=CCn1c(Cc2csc(N)n2)nnc1SCc1ccc(C(=O)OC)cc1 | -10.3% (inactive) |
| Cc1cc(N2CCN(C(c3ccccc3)c3ccc(Cl)cc3)CC2)n2ncnc2n1 (stereo not drawn) | 8.1% (inactive) |
| CCc1cc(C(=O)Cc2ccc(F)cc2)c(O)cc1O | 50.9% (active) |
| COC(=O)COc1ccc(S(=O)(=O)NCCC2=CCCCC2)cc1 | -11.9% (inactive) |
| Cn1c(-c2ccccc2)cnc1SCC(=O)NCc1ccco1 | -16.1% (inactive) |
| CCOC(=O)C1CCCN(C(=O)c2ccc(CS(=O)(=O)Cc3ccccc3C)o2)C1 (stereo not drawn) | 16.4% (inactive) |
| COC(=O)c1ccccc1NS(=O)(=O)c1ccc(O)c(C(=O)O)c1 | 19.7% (inactive) |
| COc1cccc(C(=O)N(Cc2cc3cc(C)ccc3[nH]c2=O)CC2CCCO2)c1 (stereo not drawn) | -14.2% (inactive) |
| O=C(Nc1cc(C(F)(F)F)ccc1N1CCOCC1)c1c(F)c(F)c(F)c(F)c1F | 69.9% (active) |
| Cc1cccc2cc(C#N)c(SCC(=O)N3CC(=O)Nc4ccccc43)nc12 | 65% (active) |
| CCn1c(SCC(=O)N2CCCC2)nc2c1c(=O)n(C)c(=O)n2C | -12.3% (inactive) |
| CCOC(=O)C1CCN(C(=O)c2oc3ccc(S(=O)(=O)N4CC(C)CC(C)C4)cc3c2C)CC1 (stereo not drawn) | 5.5% (inactive) |
| O=C(c1c(Cl)nc2sccn12)N1CCN(c2cccc(Cl)c2)CC1 | 64.5% (active) |
| N#Cc1c(NC(=O)CSc2nnnn2C2CCCC2)sc2c1CCCC2 | 50.4% (active) |
| CNCCCC1c2ccccc2C=Cc2ccccc21 | 10.4% (inactive) |
| CCOC(=O)c1sc2nc(-c3ccco3)c3c(c2c1N)CC(C)(C)OC3 | 57.4% (active) |
| O=C(NC1CCCCC1)N1CCCCCCC1 | -4.9% (inactive) |
| COC(=O)c1cccc(NC(=O)CSc2nnc(COc3ccccc3)n2C)c1 | 8.3% (inactive) |
| O=C(Oc1c(Cl)cc(Cl)c2cccnc12)N1CCOCC1 | -2.4% (inactive) |
| CC(C)C(=O)Nc1c2c(nc3ccccc13)N(C)CC2 | -4% (inactive) |
| CCOc1ccc(-c2[nH]ncc2Oc2ccccc2OC)c(O)c1 | 61.4% (active) |
| c1cncc(C(c2nnnn2C2CCCC2)N2CCCC2)c1 (stereo not drawn) | 6% (inactive) |
| COc1cc(C2C(C#N)=C(C)NC3=C2C(=O)CC(C)(C)C3)cc(OC)c1O (stereo not drawn) | 6.8% (inactive) |

| Structure (SMILES) | cytotoxicity |
| --- | --- |
| CCOC(=O)Cc1cc(=O)n(-c2nc3ccccc3s2)[nH]1 | 79.8% (active) |
| CCOc1ccc(C(=O)Nc2c3c(nn2-c2cccc(C)c2C)CS(=O)C3)cc1 (stereo not drawn) | -6.5% (inactive) |
| CC(=O)c1sc(NC(=O)C=C(C)C)nc1C | -0.4% (inactive) |
| C=CCOc1nc2c(c(=O)n(C)c(=O)n2C)n1Cc1ccc(Cl)cc1Cl | -24.2% (inactive) |
| CN(C)CCCN1c2ccccc2Sc2ccccc21 | 56.1% (active) |
| CC(=O)Nc1ccc(N(C(=O)c2cnccn2)C(C(=O)NC2CCCCC2)c2ccc(O)cc2)cc1 (stereo not drawn) | -16.5% (inactive) |
| Cc1ccc(NC(=O)CCNS(=O)(=O)c2ccc3c(c2)oc(=O)n3C)cc1 | -10.2% (inactive) |
| Cc1ccc2c(c1)cc(CN(CCc1ccccc1)C(=O)N1CCOCC1)c1nnnn12 | -24.7% (inactive) |
| O=C(Cc1ccc(Cl)cc1)Nc1ccc(N2CCN(C(=O)c3ccco3)CC2)c(Cl)c1 | 21.6% (inactive) |
| CCCn1nnc(NC(=O)COc2ccccc2Cl)n1 | 8.6% (inactive) |
| CCOC(=O)CSC1=C(C#N)C(c2ccccc2OC)CC(=O)N1 (stereo not drawn) | 30.7% (inactive) |
| O=C(CCN1Cc2ccccc2C1)c1ccc2c(c1)OCCO2 | -11.8% (inactive) |
| CCOC(=O)c1nc(-c2ccc3c(c2)OCO3)[nH]c1C | 5.4% (inactive) |
| COc1ccc(C2=NOC(C(=O)NCc3ccc(F)cc3)C2)cc1 (stereo not drawn) | 43% (inactive) |
| COc1ccc(NS(=O)(=O)c2cc(OC)ccc2NC(=O)c2cc(C)oc2C)cc1 | 48.5% (inactive) |
| CCOc1ccc(NS(=O)(=O)c2ccc(SC)cc2)cc1 | 8.6% (inactive) |
| COc1cc(/C=C/C2=NC(=O)C(C)(C)O2)ccc1O | 32.6% (inactive) |
| Nc1ccc(-n2c(N)c(C(=O)NCc3ccc4c(c3)OCO4)c3nc4ccccc4nc32)cc1 | 35.9% (inactive) |
| CCOC(=O)C1=C(C)NC(SCc2cc(=O)[nH][nH]2)=C(C#N)C1c1cccs1 (stereo not drawn) | 41.8% (inactive) |
| COc1cccc(C(=O)Nc2ccc(NC(=O)C(C)(C)C)cn2)c1 | 19.5% (inactive) |
| CC(C)(C)c1ccc(Cn2nnc3c(=O)[nH]c(C4CCN(C(=O)Cc5cccs5)CC4)nc32)cc1 | 8.5% (inactive) |
| O=c1oc2ccc3ccccc3c2cc1-c1nnc(-c2ccccc2)o1 | -4.9% (inactive) |
| O=C(O)C1C2C=CC3(CN(Cc4ccco4)C(=O)C13)O2 (stereo not drawn) | 1.9% (inactive) |
| N#Cc1c(NCCO)nc(NCc2ccccc2)c2c1CCN(Cc1ccccc1)C2 | 40.8% (inactive) |

| Structure (SMILES) | cytotoxicity |
| --- | --- |
| CC1CCCN(S(=O)(=O)c2ccc(C(=O)Nc3nnc(-c4ccccc4Cl)o3)cc2)C1 (stereo not drawn) | 63.8% (active) |
| O=S1(=O)C=C(Sc2nc3ccccc3s2)c2ccccc21 | 107% (active) |
| O=C(Nc1nc(-c2ccco2)cs1)c1ccccc1 | 20.8% (inactive) |
| CCC(C)n1ncn(-c2ccc(N3CCN(c4ccc(OCC5COC(Cn6cncn6)(c6ccc(Cl)cc6Cl)O5)cc4)CC3)cc2)c1=O (stereo not drawn) | 68.7% (active) |
| CCOC(=O)c1[nH]c(C)c(C(=O)NCC2CCCO2)c1C (stereo not drawn) | 5.6% (inactive) |
| CC1CCc2nc(NC(=O)CN3CCN(c4ccccc4)CC3)sc2C1 (stereo not drawn) | -5.6% (inactive) |
| CCc1nnc(NC(=O)CSc2nnc(COc3ccccc3)n2-c2ccc(C)cc2)s1 | 2.3% (inactive) |
| O=C(CCC1COc2ccccc2O1)Nc1ncccc1O (stereo not drawn) | -11.8% (inactive) |
| N#Cc1nc(-c2ccc(OCc3ccc(Cl)cc3)cc2)oc1N1CCOCC1 | -19.7% (inactive) |
| Cc1ccccc1OCCCC(=O)Nc1ccc(N2CCOCC2)cc1 | 1.2% (inactive) |
| O=S(=O)(c1ccc(-c2ccccc2)cc1)N1CCOCC1 | 3.5% (inactive) |
| Cc1ccc2cc(CN(CCCO)S(=O)(=O)c3cccc4nsnc34)c(=O)[nH]c2c1C | -8.7% (inactive) |
| c1cncc(Nc2nc(-c3ccncc3)cs2)c1 | 4.9% (inactive) |
| c1ccc(-c2nc(NCCCN3CCOCC3)c3ccccc3n2)cc1 | 5.9% (inactive) |
| COc1ccc(OCCC(=O)Nc2cc(C)on2)cc1 | 1.4% (inactive) |
| C=CCNc1nc(-c2sc(NC(=O)CC)nc2C)cs1 | 31.5% (inactive) |
| CC(=O)Nc1ccc(C(=O)CSc2nnc(Cn3nnc4ccccc43)n2C)cc1 | 3.6% (inactive) |
| Nc1nonc1C(=O)NCCNCc1ccccc1OCc1ccccc1F | 0.9% (inactive) |
| O=C(COC(=O)c1cccc(S(=O)(=O)N2CCc3ccccc32)c1)NC1CCS(=O)(=O)C1 (stereo not drawn) | 23.6% (inactive) |
| CC(C)(C)SCCNC(=O)COc1ccc(Cl)cc1 | 7.6% (inactive) |
| Cc1nnc(SC(=O)N2c3ccccc3Sc3ccccc32)s1 | -0.5% (inactive) |
